Measurements as given in ChEMBL document CHEMBL3988442, “University of Dundee, Small-Polar-MMV Screening Library” (2021).
Out of some 48,000 compounds screened, about 13,000 (27%) showed an effect of 50% or more. The list shows a part of the results.

test system: Wolbachia pipientis; test: Anti-Wolbachia Cell-Based Screen; format: functional; parameters: scale not given: in the data most compounds retested in dose-response had high values; settings: 5 µM

Row | Structure (SMILES) | Percent Effect
1 | Cc1ncc(CN(C)C)c(C2CCCN2c2ncccn2)n1 (stereo unspecified) | 117.1%
2 | COc1cc(C)ccc1OCc1nc(C(=O)N2CCC(C)CC2)co1 | -9.42%
3 | CN(Cc1ccsc1)C(=O)c1cccc(S(=O)(=O)NC(C)(C)C)c1 | 0.007999%
4 | CN(C)C1CCCN(C(=O)NCCC(C)(C)C)C1 (stereo unspecified) | -10.25%
5 | CCC(=O)N1CCC(NC2CCCC2)C1 (stereo unspecified) | -2.557%
6 | Cc1cc(-c2cnn(C)c2)ccc1OCC(N)=O | 1.914%
7 | COCCN1CCCn2cnc(CNC(=O)N(C)C)c2C1.O=C(O)C(F)(F)F.O=C(O)C(F)(F)F | -21.14%
8 | Cn1cc(S(=O)(=O)N2CCC(OCCCc3ccccc3)C2)cn1 (stereo unspecified) | -5.129%
9 | CCN1CCN(c2ccc(CNC(=O)c3c(C)noc3C)cn2)CC1 | 9.474%
10 | CC1(c2cc[nH]n2)CCN(C(=O)c2ccc(Cl)cc2)CC1 | 120.3%
11 | COc1ccsc1C(=O)N1CCCC(n2nc(C)nc2C)C1 (stereo unspecified) | -12.01%
12 | COc1ccc2c(c1)OCC(Cc1cnccc1N)C2 (stereo unspecified) | 13.35%
13 | CC(C)c1cc2c(O)nc(CSCC(=O)O)nc2s1 | 30.38%
14 | O=C(CCn1cc(Cl)cn1)N1CCC2(CC1)[C@H](O)C[C@@H]2OCCO | -14.25%
15 | Cc1nc(C(C)(C)NC(=O)Nc2cccc(C#N)c2)no1 | -15.63%
16 | CC1CCN(c2ncc3c(n2)CN(c2ccc4c(c2)OCO4)C3=O)CC1 | -9.746%
17 | CNc1cccc(C2CCCN(C(=O)c3cccnc3)C2)n1 (stereo unspecified) | 119.9%
18 | COC(=O)C(C)(C)NC(=O)C1CC(=O)N(CC(C)C)C1 (stereo unspecified) | 100.8%
19 | CC(C)NC(=O)[C@H]1C[C@@H]2[C@@H](C1)OCCN2CC1CC1.O=C(O)C(F)(F)F | -2.648%
20 | Cc1nc(CCN)cc(N(C)Cc2nc3ccc(F)cc3[nH]2)n1 | -5.934%
21 | CCc1nccn1C1CCCN(C(=O)c2ccc(-n3ccnc3)cc2)C1 (stereo unspecified) | 94.46%
22 | CC(C)Cc1noc(CN2CCOCC2)n1 | -2.166%

Row | Structure (SMILES) | Percent Effect
23 | Cn1ccnc1C(=O)N[C@@H]1CN(Cc2ccc(F)cc2)[C@@H]2CCCO[C@@H]21.O=C(O)C(F)(F)F | 106%
24 | CC(C)(C)OC(=O)N1CCN(c2ccc(F)cc2)CC1C(=O)O (stereo unspecified) | 89.96%
25 | CNS(=O)(=O)c1ccc(C(=O)N2CCCCC2c2ccc(C)cc2)o1 (stereo unspecified) | 124%
26 | O=C(CCn1ccccc1=O)Nc1ccc(F)c(Cl)c1 | 4.502%
27 | CCn1cnnc1CCNC(=O)CCNC(=O)c1ccccc1F | 3.625%
28 | Cc1cc(C(=O)N2CCCCC2)ccc1NS(C)(=O)=O | -18.21%
29 | Cn1nc(CNC(=O)c2ccc(OC(F)(F)F)cc2)c2c1CCOC2 | 101.2%
30 | O=C(CSCC1CC1)N1CCCC(c2nccn2Cc2cccnc2)C1 (stereo unspecified) | -14.92%
31 | COc1ncnc(N(C)C)c1NC(=O)c1cscc1C | -1.164%
32 | Cc1cccc(CN2C[C@@H]3COC[C@]3(CNC(=O)C3CC3)C2)c1.O=C(O)C(F)(F)F | 102.9%
33 | Cn1nc(Cn2cccc2)c2c1CN(Cc1ccoc1)C2.O=C(O)C(F)(F)F | -1.566%
34 | CNC(=O)N1C[C@H]2CC[C@@]3(N=C(c4ccccc4)NC3=O)[C@H]2C1 | -7.438%
35 | Cc1cccc(-c2nc(CN3CCOCS3(=O)=O)c(C)o2)c1 | 4.701%
36 | COC(=O)CC1CN(Cc2c(Cl)ccc3cccnc23)CCO1 (stereo unspecified) | -2.588%
37 | CCOc1ncccc1C(=O)N1CCCC(c2nncn2C)C1 (stereo unspecified) | 139.9%
38 | Cn1cc(CCC(=O)N2CCN(Cc3ccncc3)CC2)cn1 | -1.736%
39 | CCOc1ccccc1OCCN(C)Cc1ncnn1CC | -5.335%
40 | O=C(NC1CC1)c1cnc2n1CCCC2 | 4.998%
41 | CC(=O)NCCCNCc1cc(F)ccc1Br | 10.59%
42 | NC(=O)NC(CC(=O)NCCc1ccc(F)cc1)c1ccccc1 (stereo unspecified) | 2.194%
43 | CCc1c(C(=O)N2CCCN(C(C)=O)CC2)cnn1C(C)(C)C | 7.313%
44 | CC(C)C(=O)NC1CCCc2nc(N3CCOCC3)ncc21 (stereo unspecified) | 72.33%

Row | Structure (SMILES) | Percent Effect
45 | COc1cccc(CNCc2ccc(NC(=O)NC(C)C)cc2)c1 | 98.55%
46 | CCOc1ncccc1NC(=O)N1CCN(c2cccc(C)c2C)CC1 | -4.888%
47 | Cc1cccc2sc(NC(=O)CN3CCCC(O)(CO)C3)nc12 (stereo unspecified) | -1.543%
48 | COC(=O)c1sc(C(NC(=O)c2ccccc2)C2CC2)nc1C (stereo unspecified) | -18.8%
49 | COc1ccc2c(c1)OCC(Cc1cc(N3CCCC3)cnn1)C2 (stereo unspecified) | -5.296%
50 | COCCNc1ncc(-c2cc(C)no2)c(-c2ccco2)n1 | 96.17%
51 | COCCOc1ccc(NC(=O)C2CC(=O)N(C(C)C)C2)cn1 (stereo unspecified) | 102.1%
52 | CC(C)C[C@H](N)C(=O)N1CC2(CCNCC2)c2cc(Cl)ccc21.Cl.Cl | 115.3%
53 | CN(CCC(O)c1ccccc1)c1cc(C2CC2)ncn1 (stereo unspecified) | 7.591%
54 | COCCOc1ncccc1C(=O)N1CCCn2ncnc21 | -1.947%
55 | CSc1nc2cc(C)n(CC(=O)N3CCCC3)c2c(=O)n1CC(C)C | 4.703%
56 | Cc1ccsc1[C@@H]1CCN(C(=O)CCOc2ccccc2)C[C@H]1O | -3.102%
57 | CC(C(=O)Nc1ccc(N2CCCCC2)nc1)n1ccnc1 (stereo unspecified) | 105.1%
58 | Cc1ccc(C(NC(=O)C2CC2)c2cccc(S(C)(=O)=O)c2)cc1 (stereo unspecified) | 85.76%
59 | CN(c1ccc(F)cc1)S(=O)(=O)c1cc2c(c(C(=O)O)c1)OCCO2 | -14.55%
60 | O=C(O)C(F)(F)F.O=S(=O)(c1ccccc1)N1C[C@@H]2COC[C@]2(CN2CCOCC2)C1 | 14.04%
61 | O=S(=O)(NCc1ccccc1Cn1cncn1)N1CCCCC1 | 112.9%
62 | CCC(C)NS(=O)(=O)Cc1cccc(NC(=O)c2ccc[nH]2)c1 (stereo unspecified) | -2.911%
63 | Cc1nccn1-c1ccc(NC(=O)C2CCCN2CC2CC2)cc1 (stereo unspecified) | 11.95%
64 | CCCc1nc(CN2CCCCC2Cn2cncn2)cs1 (stereo unspecified) | 92.11%
65 | CC(NC(=O)CCCc1nc(C(C)(C)C)no1)c1nnc2n1CCC2 (stereo unspecified) | 7.07%
66 | CS(=O)(=O)N1C[C@@H]2CCN(C(=O)c3ccco3)[C@@H]2C1 | -6.962%

Row | Structure (SMILES) | Percent Effect
67 | CNc1cc(C2CCCN(C(=O)c3ccc(=O)[nH]n3)C2)ccn1 (stereo unspecified) | 169.1%
68 | O=C(O)C(F)(F)F.O=C(c1ccno1)N1CCO[C@@H]2CC(COCc3ccccn3)C[C@H]21 (stereo partly specified) | 99.5%
69 | Cc1cncc(C(=O)N2Cc3ccccc3C3(CCN(C)CC3)C2)c1 | -5.03%
70 | CCCn1ncc(-c2ccnc(N[C@@H]3C[C@@H]4CC[C@H]3C4)n2)c1C | -16.18%
71 | O=C(C1CCOCC1)N1CCN2C(=O)N(Cc3ccc(F)cc3)C[C@H]2C1 | -6.376%
72 | O=C(NCCNc1ncccn1)Nc1cc(C(F)(F)F)c[nH]c1=O | -3.235%
73 | CCN1CC2(CCC1=O)CCN(Cc1cc(F)ccc1Cl)CC2 | -6.305%
74 | CN1CCN(C(=O)Cc2ccc(F)cc2)Cc2cccnc21.O=C(O)C(F)(F)F | -3.35%
75 | Cc1ccccc1CCCN1C(=O)CC2(CCSC2)C1=O (stereo unspecified) | 0.3605%
76 | CCS(=O)(=O)N(C)CC(=O)Nc1ccc(Br)cn1 | 11.17%
77 | O=S(=O)(Cc1cc(-c2ccccc2)no1)CC1CCCO1 (stereo unspecified) | 117.5%
78 | O=S1(=O)NC(c2ccnc(N3CCCC3)n2)=Nc2ccccc21 | 149.4%
79 | COc1cc(C)ccc1C(=O)N1CCC2(CCC(=O)N(C(C)C)C2)CC1 | -6.21%
80 | CN1CC(=O)N(c2cccnc2)CC12CCN(C(=O)c1cccnc1)C2.O=C(O)C(F)(F)F.O=C(O)C(F)(F)F (stereo unspecified) | -6.437%
81 | CCn1c(Cn2cccn2)nnc1C1CCN(Cc2ccc(C)o2)CC1 | 4.312%
82 | CCOCc1cnc2n1CCN(Cc1nc(C)cs1)C2C.O=C(O)C(F)(F)F (stereo unspecified) | -1.73%
83 | O=C(Cn1nc(-c2ccc(F)cc2)oc1=O)NCC1CCCO1 (stereo unspecified) | -3.643%
84 | O=C(O)CC(O)(CC(=O)O)C(=O)O.O[C@]1(c2ccccn2)CC[C@@H]2CN(Cc3cccc4ncccc34)C[C@@H]21 | -10.13%
85 | CN1CCC(N(C)C(=O)CCc2ccc(F)c(F)c2)C1=O (stereo unspecified) | 2.381%
86 | Cc1cc(C)n(C2CCCN(C(=O)Cc3csc(C)n3)C2)n1 (stereo unspecified) | 1.332%
87 | COc1ccc(NC(=O)C2CC(=O)N(C)C2)cn1 (stereo unspecified) | 112.1%
88 | CC(=O)N1CCCN(CCCSc2ccccc2Cl)CC1 | -4.168%

Row | Structure (SMILES) | Percent Effect
89 | CCc1nccn1C1CCCN(C(=O)c2ccn(C)c(=O)c2)C1 (stereo unspecified) | -5.694%
90 | O=C(Nc1ccc(CCN2CCC(O)CC2)cc1)Nc1cccnc1 | -10.88%
91 | CN1CC(=O)N(c2ccccc2)CC12CCN(C(=O)c1ccnnc1)C2.O=C(O)C(F)(F)F (stereo unspecified) | 94.6%
92 | c1cc(CCN2CCC(NCc3ccsc3)CC2)ccn1 | -8.408%
93 | Cc1cc(-c2n[nH]c3c2CN(S(=O)(=O)c2ccsc2)CC3)c(C)o1 | 6.081%
94 | CNC(=O)[C@H]1C[C@H]2OCC[C@H]2N(Cc2ccc(F)cc2)C1.O=C(O)C(F)(F)F | -9.122%
95 | Cc1ncc(CN2CCOCC2)c2cc(C(=O)c3ccc(Br)cc3)oc12.Cl | 126.2%
96 | CCn1cc(CN2CCN(C)C3(CCC(=O)N(CC4CC4)CC3)C2)cn1 (stereo unspecified) | 0.5097%
97 | CCOCCC(=O)N1Cc2cnc(-c3ccccc3)nc2C1 | -9.321%
98 | CN1CCN(Cc2cn3c(n2)CN(C(=O)N2CCCC2)CC3)CC1 | -9.344%
99 | Cn1cnnc1C1CCN(C(=O)c2cc(-c3ccccc3)on2)CC1 | 84.11%
100 | CC(C)c1ccc(OCCC(=O)N2CCC(CC(N)=O)CC2)cc1 | -11.97%
101 | Cc1noc(C)c1CN(C)C(=O)C1CCCCN1S(C)(=O)=O (stereo unspecified) | -0.5133%
102 | COc1ccc(C(=O)Nc2c(C)nn(C(C)C)c2C)cc1 | 14.16%
103 | Cc1nc(N2CCN(C)CC2)ncc1C(=O)N1CCCCC1 | 123.3%
104 | COc1ccccc1Oc1ncccc1CNC(=O)C1COC(=O)N1 (stereo unspecified) | 98.82%
105 | CC1CCCN(C(=O)CCNS(=O)(=O)c2cccnc2)C1 (stereo unspecified) | 5.119%
106 | CCN(CC)C(=O)C1CCCN1C(=O)c1cccc(-n2cnnn2)c1 (stereo unspecified) | 98.96%
